Results: PubChem BioAssay AID1159580 (chemical genetic matrix, 2015)
The campaign covered roughly 5,500 compounds. About 2,000 (36%) were called active. Not shown: some 18% with an inconclusive outcome. Cut-off read from the data, not from the text of the source: active = normalized growth mostly below about 0.91 (no sharp cut-off); inconclusive = no clear call, values can overlap the other calls; inactive = mostly above about 0.92. This is one part of the list.

Test: chemical genetic growth profiling, strain panel (AID 1159580);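 note: tested at 20 µM; growth read once vehicle control cultures reached saturation at 30 °C; 1 = growth at the plate median or of vehicle wells; lower values mean less growth of the strain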
Settings: S. cerevisiae deletion strains, growth OD

Measured: normalized growth

O=c1[nH]c2ccccc2n1CCCN1CCC(n2c(=O)[nH]c3cc(Cl)ccc32)CC1
active: locus YER155C, strain BEM2 (second series), stronger effect = lower value 0.863
inactive: locus YAL013W, strain DEP1, stronger effect = lower value 0.982 | locus YAL021C, strain ccr4, stronger effect = lower value 0.982 | locus YAL026C, strain drs2, stronger effect = lower value 1.01 | locus YAL030W, strain snc1, stronger effect = lower value 0.991 | locus YAL040C, strain CLN3, stronger effect = lower value 1 | locus YBL061C, strain skt5, stronger effect = lower value 0.981 | locus YBR009C, strain hhf1, stronger effect = lower value 0.967 | locus YBR023C, strain chs3, stronger effect = lower value 0.982 | locus YBR171W, strain sec66, stronger effect = lower value 0.979 | locus YBR231C, strain swc5, stronger effect = lower value 0.945 | locus YBR279W, strain paf1, stronger effect = lower value 0.992 | locus YCL011C, strain gbp2, stronger effect = lower value 0.987 | locus YCL016C, strain dcc1, stronger effect = lower value 0.989 | locus YCL061C, strain MRC1 (second series), stronger effect = lower value 1.01 | locus YCL069W, strain vba3, stronger effect = lower value 0.978 | locus YCR088W, strain abp1, stronger effect = lower value 0.983 | locus YDL005C, strain med2, stronger effect = lower value 0.971 | locus YDL040C, strain nat1, stronger effect = lower value 0.959 | locus YDR001C, strain nth1, stronger effect = lower value 0.969 | locus YDR069C, strain doa4, stronger effect = lower value 0.971 | locus YDR137W, strain rgp1, stronger effect = lower value 1.05 | locus YDR159W, strain sac3, stronger effect = lower value 0.956 | locus YDR195W, strain ref2 0.979 | locus YDR297W, strain sur2, stronger effect = lower value 0.984 | locus YDR334W, strain swr1, stronger effect = lower value 0.976 | locus YDR335W, strain msn5, stronger effect = lower value 0.961 | locus YDR363W, strain ESC2, stronger effect = lower value 1 | locus YDR392W, strain spt3, stronger effect = lower value 0.942 | locus YEL003W, strain gim4, stronger effect = lower value 0.976 | locus YEL037C, strain rad23, stronger effect = lower value 0.974 | locus YEL061C, strain CIN8 (second series), stronger effect = lower value 0.98 | locus YER002W, strain NOP16, stronger effect = lower value 0.997 | locus YER015W, strain faa2, stronger effect = lower value 0.976 | locus YER016W, strain bim1, stronger effect = lower value 1 | locus YER111C, strain swi4, stronger effect = lower value 0.976 | locus YFR010W, strain ubp6, stronger effect = lower value 0.951 | locus YGL167C, strain pmr1, stronger effect = lower value 0.964 | locus YGL173C, strain kem1, stronger effect = lower value 0.964 | locus YGL227W, strain vid30, stronger effect = lower value 0.972 | locus YGL240W, strain doc1, stronger effect = lower value 0.927 | locus YGL253W, strain hxk2, stronger effect = lower value 1.01 | locus YGR078C, strain PAC10, stronger effect = lower value 1.01 | locus YGR229C, strain SMI1, stronger effect = lower value 1.01 | locus YHR013C, strain ard1, stronger effect = lower value 0.965 | locus YHR027C, strain rpn1, stronger effect = lower value 0.997 | locus YHR030C, strain SLT2, stronger effect = lower value 1.02 | locus YHR079C, strain IRE1, stronger effect = lower value 0.994 | locus YHR142W, strain chs7, stronger effect = lower value 0.981 | locus YJL092W, strain hpr5, stronger effect = lower value 0.965 | locus YJL095W, strain BCK1 (second series), stronger effect = lower value 0.982 | locus YJL095W, strain BCK1, stronger effect = lower value 0.997 | locus YJL115W, strain asf1, stronger effect = lower value 0.994 | locus YJL129C, strain trk1, stronger effect = lower value 0.916 | locus YJL154C, strain vps35, stronger effect = lower value 0.958 | locus YJL164C, strain tpk1, stronger effect = lower value 0.997 | locus YJL166W, strain qcr8, stronger effect = lower value 0.929 | locus YJL187C, strain SWE1, stronger effect = lower value 0.978 | locus YJR066W, strain TOR1, stronger effect = lower value 0.932 | locus YKL160W, strain elf1, stronger effect = lower value 0.964 | locus YKR026C, strain gcn3, stronger effect = lower value 0.982 | locus YKR091W, strain srl3, stronger effect = lower value 0.984 | locus YLL001W, strain dnm1, stronger effect = lower value 0.917 | locus YLL026W, stronger effect = lower value 0.969 | locus YLL041C, strain sdh2, stronger effect = lower value 0.988 | locus YLR027C, strain aat2, stronger effect = lower value 0.972 | locus YLR113W, strain HOG1, stronger effect = lower value 1 | locus YLR221C, strain rsa3, stronger effect = lower value 1.01 | locus YLR258W, strain gsy2, stronger effect = lower value 0.998 | locus YLR262C, strain YPT6 (second series), stronger effect = lower value 0.999 | locus YLR320W, strain mms22, stronger effect = lower value 1 | locus YLR342W, strain FKS1, stronger effect = lower value 0.933 | locus YLR357W, strain rsc2, stronger effect = lower value 0.937 | locus YLR370C, strain arc18, stronger effect = lower value 0.966 | locus YLR384C, strain iki3, stronger effect = lower value 0.978 | locus YML120C, strain ndi1, stronger effect = lower value 0.962 | locus YMR058W, strain fet3, stronger effect = lower value 0.959 | locus YMR125W, strain sto1, stronger effect = lower value 1.02 | locus YMR129W, stronger effect = lower value 0.982 | locus YMR205C, strain PFK2, stronger effect = lower value 0.978 | locus YMR231W, strain pep5, stronger effect = lower value 0.977 | locus YMR307W, strain GAS1, stronger effect = lower value 0.992 | locus YNL071W, strain lat1, stronger effect = lower value 0.989 | locus YNL175C, strain NOP13, stronger effect = lower value 1.01 | locus YNL183C, strain NPR1, stronger effect = lower value 0.955 | locus YNL197C, strain WHI3, stronger effect = lower value 1.02 | locus YNL209W, strain ssb2, stronger effect = lower value 0.992 | locus YNL224C, strain SQS1, stronger effect = lower value 1 | locus YNL248C, strain rpa49, stronger effect = lower value 0.996 | locus YNL322C, strain KRE1 (second series), stronger effect = lower value 0.975 | locus YNR049C, strain mso1, stronger effect = lower value 0.983 | locus YOR001W, strain rrp6, stronger effect = lower value 0.952 | locus YOR070C, strain gyp1, stronger effect = lower value 0.991 | locus YOR080W, strain dia2, stronger effect = lower value 0.96 | locus YOR083W, strain WHI5 (second series), stronger effect = lower value 0.926 | locus YOR083W, strain WHI5, stronger effect = lower value 0.911 | locus YOR106W, strain vam3, stronger effect = lower value 0.927 | locus YOR231W, strain MKK1, stronger effect = lower value 1.01 | locus YOR265W, strain rbl2, stronger effect = lower value 0.986 | locus YOR270C, strain vph1, stronger effect = lower value 0.936 | locus YOR290C, strain snf2, stronger effect = lower value 0.988 | locus YPL051W, strain arl3, stronger effect = lower value 0.971 | locus YPL078C, strain atp4, stronger effect = lower value 0.926 | locus YPL106C, strain sse1, stronger effect = lower value 0.998 | locus YPL240C, strain hsp82, stronger effect = lower value 0.997 | locus YPL241C, strain CIN2, stronger effect = lower value 1.01 | locus YPL256C, strain CLN2, stronger effect = lower value 0.995
